ERp5 block: ERp5 (human) disulfide isomerase inhibition. inhibition, % at 9.99 µM. actives 0.05% (n = 350,000). ERp5 insulin aggregation, absorbance 650 nm, 90 min. AID 651711;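 active = mean replicate inhibition above about 25%, with every replicate also reaching it, limit read from the data, passing the limit was not always enough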
CendR NRP1 mod: modulators of CendR peptide binding to human neuropilin-1 | AID 602438 | actives 0.85% (n = 360,000) | O14786 | FAM-RPARPAR peptide binding to NRP-1, fluorescence polarization | inhibition, % at 25 µM;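 active = inhibition or corrected inhibition above about 18%, plus a signal ratio from 0.5 to 1.5, limit read from the data, passing the limit was not always enough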
ALR H2O2 inh: inhibitors of human sulfhydryl oxidase ALR; purified ALR, DTT oxidation, H2O2 HRP-luminol luminescence; inhibition, % (concentration not given with the values); actives 3.8% (n = 290,000); AID 485317;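 active = mean replicate inhibition above about 79%, with every replicate also reaching it, limit read from the data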
PglD DTNB: blocks C. jejuni PglD acetyltransferase activity; actives 0.098% (n = 360,000); purified PglD enzyme, DTNB colorimetric CoA detection; inhibition, % at 12.5 µM; AID 602405; in the data active = inhibition above about 16%, passing the limit was not always enough
PDI inh: blocks human protein disulfide isomerase activity | inhibition, % at 10 µM | actives 0.052% (n = 350,000) | PDI insulin aggregation turbidity, A650, 90 min;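 active = mean inhibition across replicates of 30% or more, whatever share of single replicates reach that level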
Target sequence (P07237 whole entry, looked up): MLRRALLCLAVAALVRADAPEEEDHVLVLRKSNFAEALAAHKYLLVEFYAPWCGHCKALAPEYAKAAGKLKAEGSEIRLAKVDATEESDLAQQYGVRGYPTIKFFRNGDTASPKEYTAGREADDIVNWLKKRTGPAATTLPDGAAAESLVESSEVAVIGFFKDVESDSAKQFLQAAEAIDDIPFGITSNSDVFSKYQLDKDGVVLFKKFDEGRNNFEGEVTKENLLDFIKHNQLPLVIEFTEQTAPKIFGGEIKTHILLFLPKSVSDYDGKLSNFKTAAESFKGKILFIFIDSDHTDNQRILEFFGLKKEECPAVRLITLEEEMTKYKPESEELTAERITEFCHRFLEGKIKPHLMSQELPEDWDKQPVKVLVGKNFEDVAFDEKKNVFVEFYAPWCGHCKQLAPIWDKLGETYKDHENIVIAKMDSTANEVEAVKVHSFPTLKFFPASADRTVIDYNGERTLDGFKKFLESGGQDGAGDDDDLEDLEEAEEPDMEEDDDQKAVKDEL
ARNT-TACC3 inh: disrupts binding between human ARNT and TACC3 | Q9Y6A5 | AlphaScreen His-ARNT PAS-B/GST-TACC3 binding, luminescence; TACC3 fragment carries E629A point mutation | inhibition, % at 9.99 µM | actives 0.66% (n = 390,000) | AID 623870;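 active = mean inhibition of replicates at least 50% and at least half of replicates each reaching 50%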
A number is an active result; . = inactive; / = no result shown. This excerpt belongs to a sample that is enriched for hits.

SMILES	ERp5 block	CendR NRP1 mod	ALR H2O2 inh	PglD DTNB	PDI inh	ARNT-TACC3 inh
COC(=O)c1cc(C)nc2c1C(=O)C(=O)C=C2N1CCOCC1	62.8	28.7	.	.	.	/
CCN=c1scc(C)n1/N=C/c1ccsc1	/	.	99	.	.	.
O=S(=O)(Nc1ccc(S(=O)(=O)Nc2ccccc2)cc1)c1ccccc1	/	.	/	.	.	.
COc1ccc(CNc2ccccc2)cc1Br	/	.	83	.	.	.
CNc1c(N)c(=O)oc2ccccc12	.	.	93	.	.	.
Nc1nonc1C(=O)N/N=C/c1cccc([N+](=O)[O-])c1	.	.	.	.	.	.
CCC(=O)N(C)C[C@H]1Oc2cc(Br)ccc2S(=O)(=O)N([C@@H](C)CO)C[C@@H]1C	.	/	/	.	/	.
COC(=O)c1c(NC(=O)c2nc3ccccc3s2)sc2c1CCN(C(C)=O)C2	/	.	.	.	.	.
CCOc1ccc(CSC(=N)N)cc1Cl	.	.	100	.	.	.
Cc1ccccc1C(=O)NNC(=S)NC(=O)c1cccs1	.	.	.	.	.	.
NC1=NN=C(N2N=C(c3ccc(Br)cc3)CC2(O)C(F)(F)F)n2ncnc2C1 (stereo unspecified)	.	.	.	/	.	.
Cn1c(SCC(=O)Nc2nccs2)nnc1-c1ccccn1	.	.	.	.	.	.
Cc1ccc(Nc2c(-c3ccc(N4CCOCC4)cc3)nc3ncccn23)cc1	.	.	.	.	.	.
C[C@H](N)c1nnc(SCC(=O)c2ccc(Cl)cc2)o1	/	.	/	.	.	.
CNC(=O)c1c(O)c2cccc3c2n(c1=O)CC3	/	.	.	/	.	.
COc1ccccc1N1CCN(C(c2cccs2)C(C)NC(=O)C(=O)N2CCOCC2)CC1 (stereo unspecified)	.	.	89	.	.	.
COc1cc(/C=N/Nc2ccc(C(=O)O)cc2)cc(OC)c1OC	.	.	.	/	.	.
O=C(NCCc1ccncc1)[C@@H]1[C@@H](CO)[C@@H]2Cn3c(ccc(-c4ccc(F)cc4)c3=O)[C@H]1N2	.	/	/	.	/	.
C[C@@H]1CCCCO[C@@H](CN(C)S(=O)(=O)c2ccccc2)[C@H](C)CN([C@@H](C)CO)C(=O)c2cc(NC(=O)CCCN(C)C)ccc2O1	.	/	/	.	/	.
Cc1ccc2c(c1)N(C)/C(=C/c1cccc[n+]1C)S2	.	.	97	.	.	.
CC(C)(C)n1cnc2cc(NCc3ccccc3O)ccc21	.	.	99	.	.	.
Cc1ccc(C(=O)NCCc2nnc3ccc(SCC(=O)N4CCCCC4)nn23)cc1	.	.	89.3	.	.	.
CN1C(=O)c2cc(NS(=O)(=O)c3cccc(F)c3)ccc2OC[C@H]2O[C@@H](CC(=O)N3CCc4ccccc4C3)CC[C@@H]21	/	/	/	.	/	/
O=C(CSc1ncnc2ccccc12)Nc1ccc2c(c1)OCO2	.	.	97.8	.	.	.
CCN1C(=O)/C(=C\c2cn(-c3ccccc3)nc2-c2cccnc2)SC1=S	.	36	/	.	.	.
SMILES	ERp5 block	CendR NRP1 mod	ALR H2O2 inh	PglD DTNB	PDI inh	ARNT-TACC3 inh
CNC(=O)C[C@@H]1CC[C@H]2[C@@H](COc3ccc(NC(=O)c4ccc(F)cc4)cc3C(=O)N2C)O1	.	/	/	.	/	.
O=C(NCc1ccccc1)C1=C[C@@H](C2CC2)C[C@@H](OCc2ccc(CO)cc2)O1	.	.	.	.	.	.
Nc1cc(C(=O)O)c(N)c2c1C(=O)c1ccccc1C2=O	/	57	99	/	.	55
O=C(CSc1nnc(-c2ccncc2)o1)Nc1ccccc1Cl	/	.	.	.	.	.
CCOC(=O)[C@H]1[C@H]2COc3ccc(OC)cc3[C@@H]2N2C(=O)c3ccc(C)cc3NC(=O)[C@@]12C	.	24	.	.	.	.
O=C(NNC(=O)c1cccs1)c1ccco1	.	.	.	.	.	.
COC(C/C=C/C(=O)[C@H](C)OCc1ccccc1)OC	/	.	87	.	.	.
CC(C)NC(=O)Nc1cccc2c1O[C@@H](CN(C)C(=O)Nc1ccc(C(F)(F)F)cc1)[C@@H](C)CN([C@@H](C)CO)C2=O	.	/	/	.	/	.
COc1ccc(C(=O)CC(SCC(NC(C)=O)C(=O)O)c2ccc(Cl)cc2)cc1OC (stereo unspecified)	.	.	92	.	.	.
COc1cc(/C=C/C(=O)OCC(=O)N2CCN(C(=O)c3ccco3)CC2)ccc1O	/	.	99.3	/	.	.
CN(C)C(=O)C[C@H]1CC[C@H](NC(=O)C2CC2)[C@@H](CO)O1	.	/	/	.	/	.
O=C(Nc1ccc(F)cc1)Nc1ccc2c(c1)[C@@H]1C[C@H](CC(=O)N3CCOCC3)O[C@H](CO)[C@@H]1O2	.	/	/	.	/	.
COc1cc(O)c(C(CC(=O)N2CCOCC2)c2ccc3c(c2)OCO3)c(OC)c1 (stereo unspecified)	.	27.6	.	.	.	.
CO[C@H]1CN(C)C(=O)c2ccc(NC(=O)CC(F)(F)F)cc2OC[C@H](C)NC[C@H]1C	.	/	/	/	/	/
O=S(=O)(NCc1ccccc1)c1ccc(S(=O)(=O)N(Cc2ccccn2)Cc2ccco2)cc1	/	38	.	.	.	.
Cc1noc(C)c1NC(=O)N(C)C[C@@H]1Oc2ncc(C#CC3CC3)cc2C(=O)N([C@H](C)CO)C[C@H]1C	.	/	/	.	/	.
COc1cc(C(N)=O)cc(Br)c1OC	/	25	.	/	.	.
C[C@H]1CN([C@@H](C)CO)C(=O)c2cc(NS(=O)(=O)c3ccc(F)cc3)ccc2O[C@@H]1CN(C)Cc1ccc(-c2ccccc2)cc1	.	/	/	.	/	.
O=C(NNC(=O)c1cccs1)c1ccc(Br)o1	.	.	95.8	/	.	.
Cn1cnnc1SCC(=O)c1ccc(O)c(O)c1	.	.	99	.	.	.
COc1cc(/C=N/n2c(C3CCCCC3)n[nH]c2=S)cc(Br)c1O	.	.	83.5	.	.	.
COc1cccc(N2C(=O)CC(N3CCc4ccccc43)C2=O)c1 (stereo unspecified)	/	.	90.0	.	.	.
Cc1ccc(/C=N/n2c(C3CCCCC3)n[nH]c2=S)o1	.	.	97	.	.	.
COC(=O)c1ccc(NC(=O)Nc2ccc(F)cc2)cc1	/	26	.	.	.	.
CCCc1[nH][nH]c(=O)c1C(c1ccc(Br)cc1)C(C#N)C#N (stereo unspecified)	/	.	95	.	.	.
CCN(CC)c1ccc(/C=C/C(=O)C2C(=O)C=C(C)OC2=O)cc1 (stereo unspecified)	.	.	99	/	.	.
COC(=O)C(N)Cc1ccc(O)c(O)c1 (stereo unspecified)	/	.	99	.	.	.
